In PubChem BioAssay AID1963322 (National Center for Advancing Translational Sciences (NCATS), 2024):
Inconclusive results are not listed. Calls of active or inactive are those of the source. Calls come from the whole dose curve.

Biological target: cAMP-dependent protein kinase catalytic subunit alpha (Homo sapiens) (UniProt P17612)
Assay: Protein Kinase A (PKA-HiBiT) SDR gain of signal screen
Details: PKA-HiBiT structural dynamics response (SDR), luminescence gain of signal; series mostly up to 32.9 µM; activity change, positive = signal gain: at the top concentration
Source text: National Center for Advancing Translational Sciences (NCATS),
National Institute of Health (NIH), Maryland
Discovery and optimization of novel protein-binding ligands underlies many of the methods and applications of biology, drug discovery, clinical diagnostics, and environmental toxicology. Assays for detecting the interaction of, for example, a molecule with a macromolecular target also referred to here as the target of interest (TOI) is dependent on a compatible output technology. Depending on the nature and knowledge surrounding the TOI, whether a receptor, enzyme, regulatory subunit or scaffold, or a sequence-defined nucleic acid folded into a complex tertiary structure, assay strategies can vary widely.
Here we exploit ligand-biased changes in the structural dynamics of the target protein to control reporter alpha complementation allowing a non-competitive, non-functional, non-separation measure of ligand-target interaction.
Using a chemical library of >1,200 compounds enriched for scaffolds known to be associated with the inhibition of firefly luciferase (FLuc) activity (PubChem AIDs 2309) we first illustrate and compare the Structural Dynamics Response (SDR) assay vs. the standard functional FLuc enzyme assay (2). Secondly, we show the specificity and sensitivity of the SDR for the Abelson tyrosine kinase (ABL1) compared to the serine/threonine protein kinase A, using an enriched chemical library of 128 compounds selected, in part, for activity annotated with ABL1 kinase activity using the Pharos database (3).
(1) A. S. Dixon et al., NanoLuc Complementation Reporter Optimized for Accurate Measurement of Protein Interactions in Cells. ACS Chem Biol 11, 400-408 (2016).
Chemistry & Biology, 19, 1060 - 1072 (2012).
(3) K. J. Kelleher et al., Pharos 2023: an integrated resource for the understudied human proteome. Nucleic Acids Res 51, D1405-D1416 (2023).
PROTOCOL TABLE (as described by Inglese J, Shamu CE and Guy RK. 2007)
SEQUENCE No. (e.g., 1, 2, 3, etc.); […] (e.g., C. elegans, Compounds, Incubation, Read, etc.); VALUE and DESCRIPTION.
1. Reagent. Dispense 4 uL PKA-N-HiBiT enzyme per well at a final enzyme concentration of 10 nM in buffer into columns 2-48 of four replicate Greiner 1536-well white,solid bottom high base, medium plates per assay. Dispense respective buffer without enzyme at 4 uL/well in column 1 of assay plates using BioRaptr 2.
2. Compounds. Library compounds added at 23 nL/well by pin transfer. DMSO neutral control and H-89 positive control added at 25 nL/well, transfer by Mosquito dispenser.
3. Incubation. Incubate enzyme and compounds at room temperature for 30 min, protect from light.
4. Reagent. (SDR assay) Add 3 uL/well of Nano-Glo HiBiT reagent (Promega) to assay plates.
5. Incubation. (SDR assay) Incubate enzyme solution HiBiT reagent at room temperature for 10 min, protected from light.
6. Detector. (SDR assay) Luminescence measured using CCD-based camera (ViewLux) with settings as follows: Exposure, 1 sec; Gain, High; Speed, Slow; Binning, 2X.

Row | Structure (SMILES) | activity change, positive = signal gain | Potency
1 | COC(=O)Nc1ccc(-c2nc(N3CCOCC3)c3cnn(C4CCN(C(=O)OC)CC4)c3n2)cc1 | 6.1% (inactive) | –
2 | COc1cc(N2CCC(O)CC2)ccc1Nc1nc(Nc2ccccc2S(=O)(=O)C(C)C)c2[nH]cnc2n1 | 17.5% (inactive) | –
3 | Cc1[nH]c(/C=C2\C(=O)Nc3ccc(S(=O)(=O)Cc4c(Cl)cccc4Cl)cc32)c(C)c1C(=O)N1CCC[C@@H]1CN1CCCC1 | -38.9% (inactive) | –
4 | O=C(NCCO)c1cccc(-c2cc(Nc3ccc(OC(F)(F)F)cc3)ncn2)c1 | 1.64% (inactive) | –
5 | C#Cc1cccc(Nc2ncnc3cc4c(cc23)OCCOCCOCCO4)c1 | 4.44% (inactive) | –
6 | COc1cc2c(cc1OC)-c1[nH]nc(Nc3cccc(F)c3)c1C2 | 5.36% (inactive) | –
7 | O=C(c1cccc(Cl)c1F)N1CCN(Cc2cccc(Nc3nccs3)n2)CC1 | -14.8% (inactive) | –
8 | CCN1/C(=C\C(C)=O)Sc2ccc(OC)cc21 | 8.08% (inactive) | –
9 | N#Cc1cccc(-c2c[nH]c3ncnc(N4CCOCC4)c23)c1 | – | 13.4 µM (active)
10 | CCn1c(=O)c(-c2ccc(Cl)cc2Cl)cc2cnc(Nc3ccc(N4CCNCC4)c(F)c3)nc21 | 15.1% (inactive) | –
11 | c1ccc2c(-c3cnn4cc(-c5ccc(N6CCNCC6)cc5)cnc34)ccnc2c1 | 6.14% [at 3.64 µM] (inactive) | –
12 | C[C@@H]1CN(CC(=O)Nc2ccc3c(c2)Cc2cccc(-c4cc(=O)cc(N5CCOCC5)o4)c2S3)C[C@H](C)O1 | -4.67% (inactive) | –
13 | c1cc(-c2cc(C3CCNCC3)[nH]n2)ccn1 | – | 3.62 µM (active)
14 | Cc1cc(Nc2cc(N3CCN(C)CC3)nc(Sc3ccc(NC(=O)C4CC4)cc3)n2)n[nH]1 | -6.42% (inactive) | –
15 | COc1ccc(-n2c(SCC#N)nc3sc4c(c3c2=O)CCCC4)cc1 | 5.77% (inactive) | –
16 | Nc1ncnc2c1c(-c1cnc3[nH]ccc3c1)nn2C1CCCC1 | 13.7% (inactive) | –
17 | COc1cc2c(N3CCN(C(=O)Nc4ccc(OC(C)C)cc4)CC3)ncnc2cc1OCCCN1CCCCC1 | 7.07% (inactive) | –
18 | CC(C)CCN1c2nc(Nc3cc(F)c(O)c(F)c3)ncc2N(C)C(=O)C1C (stereo not given) | -13.2% (inactive) | –
19 | Nc1nc(Nc2ccc(S(N)(=O)=O)cc2)n(C(=S)Nc2c(F)cccc2F)n1 | – | 11.1 µM (active)
20 | Cc1cc(Nc2ncc3cc(-c4c(Cl)cccc4Cl)c(=O)n(C)c3n2)ccc1F | -18.3% (inactive) | –

Row | Structure (SMILES) | activity change, positive = signal gain | Potency
21 | Cc1cccc(C)c1-n1c(=O)c2cnc(Nc3ccc(N4CCN(C)CC4)cc3)nc2n2c3ccccc3nc12 | -44.7% (inactive) | –
22 | Cc1ccc(NC(=O)N2CCN(c3nc(N)nc4sc(-c5cccnc5)nc34)CC2)cc1 | 4.4% (inactive) | –
23 | COc1cc2ncnc(-n3nc(-c4ccccn4)nc3N)c2cc1OC | 6.78% [at 16.4 µM] (inactive) | –
24 | CC1(C)OCCn2c1nc1c(N3CCOCC3)nc(-c3cnc(N)nc3)nc12 | 4.3% (inactive) | –
25 | Cc1ccc(C(=O)Nc2ccc(Oc3cc4cnn(C)c4cc3-c3cn[nH]c3)c(F)c2)c(=O)n1-c1ccc(F)cc1 | 8.3% (inactive) | –
26 | COc1ccc(-n2c(C)c([N+](=O)[O-])c3ccc(O)cc32)cc1 | 4.08% (inactive) | –
27 | Cc1cc(Nc2ncc3c(n2)N(C)C(=O)N(c2cc(NC(=O)c4cccc(C(F)(F)F)c4)ccc2C)C3)n(C)n1 | 2.14% (inactive) | –
28 | C[C@@H](NC(=O)c1ncnc(N)c1Cl)c1ncc(C(=O)Nc2cc(C(F)(F)F)c(Cl)cn2)s1 | -1.83% (inactive) | –
29 | Cc1nc2ccc(-n3ncc(C(=O)c4cc5ccccc5[nH]4)c3N)cc2[nH]1 | 4.86% (inactive) | –
30 | CNc1ncc2cc(-c3cc(NC(=O)NCCC(C)(C)C)c(F)cc3C)c(C)nc2n1 | 2.19% (inactive) | –
31 | O=c1cc(N2CCOCC2)nc2c3ccccc3ccn12 | 2.48% (inactive) | –
32 | COc1ccc(CNC(=O)Nc2ncc([N+](=O)[O-])s2)cc1 | -0.27% (inactive) | –
33 | O=C(NOCC(O)CO)c1cc(Br)c(F)c(F)c1Nc1ccc(I)cc1F (stereo not given) | -34.9% (inactive) | –
34 | Cc1sc2c(c1C)C(c1ccc(Cl)cc1)=N[C@@H](CC(=O)Nc1ccc(OCCOCCOCCOCCNc3cccc4c3C(=O)N(C3CCC(=O)NC3=O)C4=O)cc1)c1nnc(C)n1-2 (stereo not given in full) | 4.85% (inactive) | –
35 | O=C1CCC(N2C(=O)c3ccccc3C2=O)C(=O)N1 (stereo not given) | -9.83% (inactive) | –
36 | Cc1cc(C)c(/C=C2\C(=O)Nc3ccccc32)[nH]1 | -43.1% (inactive) | –
37 | Cc1ccc(NC(=O)c2ccc(CN3CCN(C)CC3)cc2)cc1Nc1nc(-c2cccnc2)cs1 | 5.21% (inactive) | –
38 | CC(C)(C)n1nc(-c2cccc3ccccc23)c2c(N)ncnc21 | 9.35% (inactive) | –
39 | Cc1cc(-c2cc(O)ccc2Cl)cc2nnc(Nc3ccc(OCCN4CCCC4)cc3)nc12 | -11.2% (inactive) | –
40 | Cn1cc(-c2cc3c(N4CCN(c5ncc([C@@](C)(N)c6ccc(F)cc6)cn5)CC4)ncnn3c2)cn1 | 11.1% (inactive) | –
